Reference: ChEMBL document CHEMBL4513147, “CO-ADD screening of Armstrong State University (GA, USA) compounds”
The whole screen tested about 21,000 compounds, of which fewer than 10 showed an effect of 50% or more. A selection follows. Potency and affinity values are given separately.

system: Acinetobacter baumannii; settings: Concentration 32 ug.mL-1; ASSAY_TEST Inhibition of Bacterial Growth; detection method Absorption (OD600); MEDIA CAMHB; plate type 384well; NBS; CORNING #3640; time 18 hr

Structure (SMILES)	Inhibition
COc1ccc2c(c1)CCC(=Cc1cccnc1Br)C2=O	-2.26%
